Source: PubChem BioAssay
A number with no mark means an inactive call. No rule for the calls is given here.

Biological target: Pantothenate synthetase (Mycobacterium tuberculosis (strain ATCC 25618 / H37Rv)) (UniProt P9WIL5)
Assay: Recombinant Mtb pantothenate synthetase (PanC) inhibitors, coupled enzyme, confirmatory (AID 375);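 also: 0% = full reaction with vehicle and 100% = no enzyme background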
Details: coupled enzyme assay; at 10 µM, hits give high values

Sequence of Pantothenate synthetase (Mycobacterium tuberculosis (strain ATCC 25618 / H37Rv)) (P9WIL5 whole entry, looked up): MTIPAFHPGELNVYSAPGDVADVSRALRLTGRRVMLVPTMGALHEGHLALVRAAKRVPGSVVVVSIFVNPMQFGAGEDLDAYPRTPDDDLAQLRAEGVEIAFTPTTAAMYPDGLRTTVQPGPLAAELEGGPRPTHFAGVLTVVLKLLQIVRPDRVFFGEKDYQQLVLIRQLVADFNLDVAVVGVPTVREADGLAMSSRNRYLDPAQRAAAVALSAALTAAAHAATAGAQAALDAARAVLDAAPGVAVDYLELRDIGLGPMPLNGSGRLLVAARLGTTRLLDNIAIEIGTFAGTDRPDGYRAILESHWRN

| SMILES | inhibition [%] |
| --- | --- |
| c1ccc(-n2nnnc2OCCOc2nnnn2-c2ccccc2)cc1 | 3 |
| COc1cc(SC)ccc1C(=O)Nc1ccon1 | 0 |
| Nc1ccc(S(=O)(=O)NC(=O)c2ccccc2)cc1 | 0 |
| CCOC(=O)c1c(C)oc2ccc(O)c(CN(C)C)c12 | 0 |
| COc1ccccc1OCCCCNCCO | 0 |
| CCOC(=O)N1CCN(c2c(N3CCN(c4ccccn4)CC3)c(=O)c2=O)CC1 | 0 |
| Cn1c(C(=O)OCC(=O)NCC2CCCO2)cc2sccc21 (stereo not given) | 2 |
| O=C(c1cc2n(n1)C(C(F)(F)F)CC(c1ccc(Cl)cc1)N2)N1CCCC1 (stereo not given) | 5 |
| COc1cc(OC)cc(C(=O)N2CCN(C(=O)c3ccc(OC)c(OC)c3)CC2)c1 | 1 |
| CCOC(=O)c1oc2ccccc2c1NC(=O)COC | 0 |
| O=C(Nc1nonc1NC(=O)C1CCCCC1)C1CCCCC1 | 0 |
| CCN(CCNC(=O)C1CCN(S(C)(=O)=O)CC1)c1ccccc1 | 6 |
| CCc1nnc(NC(=O)c2ccc(COc3ccccc3)o2)s1 | 6 |
| CCOc1ccc(NC(=O)CSc2nccn2C)cc1 | 6 |
| Nc1nc(CSc2nc3ccccc3[nH]2)nc(N2CCOCC2)n1 | 4 |
| Cc1ccc2nc(NC(=O)Cn3cc4c(n3)CCCCC4)sc2c1 | 0 |
| O=C(NCc1ccco1)c1ccccc1Nc1ccc(F)cc1 | 0 |
| Cc1ccc(N2CC(C(=O)Nc3nnc(C)s3)CC2=O)cc1 (stereo not given) | 6 |
| O=C(CSc1nnc(CNC(=O)c2c(F)cccc2Cl)o1)c1ccccc1 | 0 |
| O=C(Nc1nc(-c2cccs2)cs1)c1cccc(S(=O)(=O)N2CCCCC2)c1 | 0 |

| SMILES | inhibition [%] |
| --- | --- |
| COc1ccc(C2=NOC(C(=O)NC3CCCCC3)C2)cc1OC (stereo not given) | 2 |
| CSCC[C@@H](Nc1nc(-c2ccccc2)nc2c1oc1ccccc12)C(=O)O | 4 |
| COc1ccccc1CCNC(=O)C1CCCO1 (stereo not given) | 0 |
| COc1ccc(C2C(C#N)=C(N)Oc3cc4c(cc32)OCO4)cc1 (stereo not given) | 0 |
| O=C(Cn1cnc2c(oc3ccccc32)c1=O)N1CCN(c2ccccc2)CC1 | 1 |
| CCO/C([O-])=N/c1c[n+](N2CCOCC2)no1 | 0 |
| Cc1ccc(CCNC(=O)C2CCN(S(=O)(=O)c3c(C)nn(C)c3C)CC2)cc1 | 0 |
| Cc1onc(-c2c(Cl)cccc2Cl)c1C(N)=O | 0 |
| CC(C)c1nnc(NC(=O)CCC(=O)NCc2ccc3c(c2)OCO3)s1 | 3 |
| O=C(O)CCNC(=O)c1ccccc1 | 3 |
| COc1ccc(-n2ncc3c(NCc4cccs4)ncnc32)cc1 | 0 |
| CCN(CCO)C1CC(=O)N(c2ccccc2C)C1=O (stereo not given) | 0 |
| COc1ccc(C)cc1NS(=O)(=O)c1ccc(NS(=O)(=O)c2ccc(NC(C)=O)cc2)cc1 | 1 |
| O=S(=O)(c1ccccc1)N1CCN(C2CCCCCCC2)CC1 | 8 |
| Cc1ccnc(NS(=O)(=O)c2ccc(N=CC3=C(O)CC(C)(C)CC3=O)cc2)n1 | 11 |
| Oc1ccc(/C=C/c2cc(O)cc(O)c2)cc1 | 0 |
| C=C(C)Cn1c(N2CC(C)CC(C)C2)nc2c1c(=O)[nH]c(=O)n2C (stereo not given) | 0 |
| Cc1nnc(N(Cc2ccco2)C(=O)c2cccc(C#N)c2)s1 | 2 |
| CCOC(=O)CC12CN3CN(C1)CC(CC(=O)OCC)(C3)C2=O | 1 |
| CCSc1ncc(C#N)c(=O)[nH]1 | 0 |
